In publication PMC4336329 (PLoS ONE, 2015):
The campaign covered roughly 310,000 compounds. About 14,000 (4.5%) showed an effect of 50% or more. The effect is printed as a negative number. The sample holds strong results, similar compounds and a random draw of the others, so the mix is not that of the screen.
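Further: peak tail current of the secondary pulse compared with the same well before compound.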

The molecules below were run against human ether-à-go-go-related gene (hERG) potassium channel (human, UniProt Q12809) (assay: primary screen, population patch clamp on CHO cells stably expressing hERG; higher = less effect of the substance).
Chain of human ether-à-go-go-related gene (hERG) potassium channel (Q12809 whole entry, looked up): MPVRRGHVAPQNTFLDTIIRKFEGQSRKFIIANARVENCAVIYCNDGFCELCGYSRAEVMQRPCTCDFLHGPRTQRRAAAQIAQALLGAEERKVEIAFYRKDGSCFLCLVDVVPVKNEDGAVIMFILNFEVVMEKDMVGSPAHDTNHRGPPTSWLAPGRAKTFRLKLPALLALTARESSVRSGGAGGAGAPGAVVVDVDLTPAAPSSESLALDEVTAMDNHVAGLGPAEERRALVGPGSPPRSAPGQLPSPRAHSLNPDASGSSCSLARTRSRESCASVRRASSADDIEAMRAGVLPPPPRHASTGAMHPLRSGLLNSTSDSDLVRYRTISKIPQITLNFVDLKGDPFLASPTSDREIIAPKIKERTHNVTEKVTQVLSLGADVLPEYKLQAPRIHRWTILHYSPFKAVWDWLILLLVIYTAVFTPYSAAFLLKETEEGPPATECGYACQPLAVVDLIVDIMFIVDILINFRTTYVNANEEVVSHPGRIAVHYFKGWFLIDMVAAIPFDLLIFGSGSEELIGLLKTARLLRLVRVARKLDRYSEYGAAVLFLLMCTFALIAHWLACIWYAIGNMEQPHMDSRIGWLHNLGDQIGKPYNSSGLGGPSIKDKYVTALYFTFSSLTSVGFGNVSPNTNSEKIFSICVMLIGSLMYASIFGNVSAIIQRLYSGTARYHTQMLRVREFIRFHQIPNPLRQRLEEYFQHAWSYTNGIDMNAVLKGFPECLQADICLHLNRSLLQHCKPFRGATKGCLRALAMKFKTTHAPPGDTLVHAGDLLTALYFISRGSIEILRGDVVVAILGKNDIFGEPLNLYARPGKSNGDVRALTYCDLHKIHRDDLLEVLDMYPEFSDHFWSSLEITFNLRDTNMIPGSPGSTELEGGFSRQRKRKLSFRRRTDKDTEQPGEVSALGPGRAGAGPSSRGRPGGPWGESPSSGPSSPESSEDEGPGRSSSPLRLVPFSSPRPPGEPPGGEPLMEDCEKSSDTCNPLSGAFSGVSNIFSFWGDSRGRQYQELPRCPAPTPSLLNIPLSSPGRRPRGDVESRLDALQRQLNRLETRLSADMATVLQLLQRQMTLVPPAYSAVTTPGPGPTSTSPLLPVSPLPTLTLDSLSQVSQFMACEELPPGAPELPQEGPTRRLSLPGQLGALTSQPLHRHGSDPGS
In the case of `NC(=O)CN(C/C=C/c1ccccc1)C/C=C/c1ccccc1`, the “hERG current change (%, negative = inhibition) at 10uM” value is reported as 20.6%.
In the case of `CCOC(=O)N1CCC(NC(=O)CSCc2nc(-c3cccc(OC)c3)oc2C)CC1`, the “hERG current change (%, negative = inhibition) at 10uM” value is reported as -17.6%.
With `Cc1ccc(NC(=O)N2CCC(C(=O)c3ccc(F)cc3)CC2)cc1` the “hERG current change (%, negative = inhibition) at 10uM” value was -3.84%.
In the case of `CCC1Oc2ccc(C)cc2N(CC(=O)NCCCN2CCCC2)C1=O` (stereo not shown), the “hERG current change (%, negative = inhibition) at 10uM” value is reported as -34.7%.
For `Cc1[nH]nc2c1C1(C(=O)Nc3ccc([N+](=O)[O-])cc31)C(C#N)=C(N)O2` (stereo not shown), the “hERG current change (%, negative = inhibition) at 10uM” value was 24.9%.
With `CCN(CC)C1=NC=CC(c2ccccc2)=CC1C` (stereo not shown) the “hERG current change (%, negative = inhibition) at 10uM” value was -55.1%.
For `Cc1ccccc1-c1nc2cc(N)ccc2o1`, the “hERG current change (%, negative = inhibition) at 10uM” value was -15.6%.
With `CCCn1c(=N)n(CC(O)COc2cccc(C)c2)c2ccccc21.Cl` (stereo not shown) the “hERG current change (%, negative = inhibition) at 10uM” value was -71.3%.
With `CCNC(=O)COC(=O)C1CCC(=O)N(c2ccc(OC)cc2)C1c1ccc(OC)cc1` (stereo not shown) the “hERG current change (%, negative = inhibition) at 10uM” value was -32.2%.
In the case of `OCCC1CN(Cc2cnc(-c3ccccc3)s2)CCN1C1CCCCC1` (stereo not shown), the “hERG current change (%, negative = inhibition) at 10uM” value is reported as -51.4%.
`COc1ccc(CCN(C)CC(O)COc2ccc(C(C)=O)cc2OC)cc1OC` (stereo not shown) was tested, and the “hERG current change (%, negative = inhibition) at 10uM” value was -21.6%.
In the case of `CS(=O)(=O)O.Cc1cccc(/C=C2/C(=O)/C(=C/c3ccccc3C)C3CCC2N3C)c1` (stereo not shown), the “hERG current change (%, negative = inhibition) at 10uM” value is reported as 6.11%.
For `Cc1nccc2c1[nH]c1ccccc12`, the “hERG current change (%, negative = inhibition) at 10uM” value was 2.16%.
In the case of `Cc1ccc(NS(=O)(=O)c2cccc(C(=O)NCC3CCCO3)c2)cc1` (stereo not shown), the “hERG current change (%, negative = inhibition) at 10uM” value is reported as -10%.
For `CCOc1ccc(C2=Nn3cnnc3SC2)cc1`, the “hERG current change (%, negative = inhibition) at 10uM” value was -14.8%.
In the case of `Cc1cccc(NC(=O)c2sc(NC(=O)c3ccco3)c(C#N)c2C)c1C`, the “hERG current change (%, negative = inhibition) at 10uM” value is reported as 5.79%.
With `C/C(Cn1nc([N+](=O)[O-])cc1C)=N\NC(=O)COc1ccccc1[N+](=O)[O-]` the “hERG current change (%, negative = inhibition) at 10uM” value was -17.4%.
`CC(C)(C)NC(=O)c1cc(-c2ccccc2)n[nH]1` was tested, and the “hERG current change (%, negative = inhibition) at 10uM” value was 11.5%.
With `CC1(C)Cc2cccc(OCC(=O)Nc3ccccc3N3CCOCC3)c2O1` the “hERG current change (%, negative = inhibition) at 10uM” value was -10.8%.
With `COc1ccc(-n2cc(CNCCc3cscn3)c(-c3ccccc3Cl)n2)cc1` the “hERG current change (%, negative = inhibition) at 10uM” value was -64.5%.
For `O=C(Cn1ncc2c([nH]c3ccccc32)c1=O)NCC1CCN(Cc2ccc(F)cc2)CC1`, the “hERG current change (%, negative = inhibition) at 10uM” value was -66%.
For `Cc1ccc(C(=O)Nc2ccc(S(=O)(=O)N3CCN(C)CC3)cc2)o1`, the “hERG current change (%, negative = inhibition) at 10uM” value was 5.28%.
For `O=C(NCCS(=O)(=O)N1CCN(c2ccc(F)cc2)CC1)c1ccco1`, the “hERG current change (%, negative = inhibition) at 10uM” value was -62.2%.
`C/C(=N\NC(=O)CNC(=O)c1ccc(Br)cc1)c1ccco1` was tested, and the “hERG current change (%, negative = inhibition) at 10uM” value was 5.38%.
With `O=C(CC1C(=O)NCCN1Cc1cccc(F)c1)NC1CCC1` (stereo not shown) the “hERG current change (%, negative = inhibition) at 10uM” value was -3.12%.
In the case of `CC(C)(C)NC(=O)CSc1nnc(-c2ccco2)n1Cc1ccco1`, the “hERG current change (%, negative = inhibition) at 10uM” value is reported as -5.83%.
For `O=S(=O)(NCCOc1ccccc1Cl)c1ccc2oc3ccccc3c2c1`, the “hERG current change (%, negative = inhibition) at 10uM” value was 3.52%.
With `O=C(CCN1CCCCC1)Nc1ccc(Cl)cc1C(=O)c1ccccc1` the “hERG current change (%, negative = inhibition) at 10uM” value was -72.6%.
For `COc1ccc(N2CCN(CCNC(=O)c3c(C)cc(=O)oc3C)CC2)cc1`, the “hERG current change (%, negative = inhibition) at 10uM” value was -12.2%.
`CCOC(=O)C1CCCN(c2c(N3CCN(C)CC3)c(=O)c2=O)C1` (stereo not shown) was tested, and the “hERG current change (%, negative = inhibition) at 10uM” value was 8.41%.
With `COc1ccc(S(=O)(=O)N(CC(=O)NC2CC2)c2ccc(C)cc2)cc1` the “hERG current change (%, negative = inhibition) at 10uM” value was -0.125%.
With `O=C(Nc1c2c(nn1-c1ccc(F)cc1)CS(=O)C2)c1ccc(S(=O)(=O)N2CCOCC2)cc1` (stereo not shown) the “hERG current change (%, negative = inhibition) at 10uM” value was 21.9%.
`CC1(C)Cc2c(cnn2-c2cccc(F)c2)C(NC(=O)CSc2ccncc2)C1` (stereo not shown) was tested, and the “hERG current change (%, negative = inhibition) at 10uM” value was -56.5%.
With `CCCCCCCCCCOC(=O)Cn1c(COc2cccc(C)c2)[n+](C)c2ccccc21.[Cl-]` the “hERG current change (%, negative = inhibition) at 10uM” value was -76%.
With `COc1ccc(CCNC(=O)c2ccc3nc(-c4ccco4)c(-c4ccco4)nc3c2)cc1OC` the “hERG current change (%, negative = inhibition) at 10uM” value was -0.346%.
In the case of `CN1CCN(c2ccc([N+](=O)[O-])cc2C(=O)N2CCCCC2)CC1`, the “hERG current change (%, negative = inhibition) at 10uM” value is reported as -7.66%.
`CCOc1ccccc1NC(=O)N1CCC(C(=O)c2ccc(F)cc2)CC1` was tested, and the “hERG current change (%, negative = inhibition) at 10uM” value was -32%.
With `c1ccc(Oc2nnc(-c3cccs3)c3ccccc23)cc1` the “hERG current change (%, negative = inhibition) at 10uM” value was -5.87%.
In the case of `CNCc1ccccc1Sc1cccc2ccccc12.O=C(O)/C=C\C(=O)O`, the “hERG current change (%, negative = inhibition) at 10uM” value is reported as -45.4%.
`COc1cc(CNc2ccc3c(c2)CCC3)cc(OC)c1O` was tested, and the “hERG current change (%, negative = inhibition) at 10uM” value was 12.2%.
For `CC1(C)Cc2cccc(OCC(=O)N3CCN(c4ccccc4)CC3)c2O1`, the “hERG current change (%, negative = inhibition) at 10uM” value was -45.6%.
In the case of `CCN(CC)c1cc(C)c2cc(NC(=O)CNC(C)=O)ccc2n1`, the “hERG current change (%, negative = inhibition) at 10uM” value is reported as -11.3%.
In the case of `COc1ccc(N2CCN(CC(=O)NC(C)c3ccccc3)CC2)cc1` (stereo not shown), the “hERG current change (%, negative = inhibition) at 10uM” value is reported as 20.6%.
For `O=C1C=C(c2ccccc2)C[C@H](c2cccs2)[C@H]1n1cnc([N+](=O)[O-])c1`, the “hERG current change (%, negative = inhibition) at 10uM” value was -18.8%.
With `CCc1nnc(NS(=O)(=O)c2ccc(N3C(=O)C4CC=C(Cl)CC4C3=O)cc2)s1` (stereo not shown) the “hERG current change (%, negative = inhibition) at 10uM” value was 4.84%.
With `CC(=O)N1CCN(Cc2nc3cc(NC(=O)COc4ccccc4)ccc3n2C)CC1.Cl` the “hERG current change (%, negative = inhibition) at 10uM” value was 0.239%.
In the case of `Cc1cccc2sc(N(CCCN(C)C)C(=O)c3ccc(S(=O)(=O)N4CCc5ccccc5C4)cc3)nc12.Cl`, the “hERG current change (%, negative = inhibition) at 10uM” value is reported as 13.9%.
In the case of `NC(=O)CSc1oc(-c2ccc(F)cc2)nc1S(=O)(=O)c1ccccc1`, the “hERG current change (%, negative = inhibition) at 10uM” value is reported as -8.24%.
In the case of `O=c1cccc2n1C[C@@H]1C[C@@H]2CN(CC(O)c2ccc([N+](=O)[O-])cc2)C1` (stereo partly shown), the “hERG current change (%, negative = inhibition) at 10uM” value is reported as -49%.
`COC(=O)C1=C(C)N(Cc2ccccc2)C(=S)N[C@H]1c1ccccc1` was tested, and the “hERG current change (%, negative = inhibition) at 10uM” value was -2.64%.
For `Cc1cc(NC(=O)C(=O)NCCN2CCN(S(C)(=O)=O)CC2)ccc1Br`, the “hERG current change (%, negative = inhibition) at 10uM” value was -21.3%.
`COc1cc(CCC(=O)OCc2ccccc2C#N)cc(OC)c1OC` was tested, and the “hERG current change (%, negative = inhibition) at 10uM” value was 7.42%.
In the case of `O=C(NCc1ccccc1Cl)C1CCN(S(=O)(=O)N2CCCC2)CC1`, the “hERG current change (%, negative = inhibition) at 10uM” value is reported as 12.5%.
`CC1CCN(c2ccc3nnc(CCC(=O)NCCCOC(C)C)n3n2)CC1` was tested, and the “hERG current change (%, negative = inhibition) at 10uM” value was 2.68%.
With `COc1cccc(CC2(CO)CCN(Cc3ccc4cccc(F)c4n3)CC2)c1` the “hERG current change (%, negative = inhibition) at 10uM” value was -64.4%.
